Test results as given in PubChem BioAssay (NCATS).
Results filed as inconclusive are left out. Unmarked numbers belong to inactive results. Calls of active or inactive are those of the source. The call rests on the fitted dose curve; in most records, active means well fitted activation curve with a large enough effect; inconclusive means small, poorly fitted or top-dose-only effect; inactive means no such curve, though single readings can be large or run the other way.

Target: Cellular tumor antigen p53 (Homo sapiens) (UniProt P04637)
Test: Primary qHTS for small molecule compounds that upregulate eGFP-tagged delta133p53alpha (in N-terminal) cells. (AID 2060322); further: nearly all actives have a fitted effect of over 75% in size;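 on activation: series mostly up to about 56 µM; 0% = DMSO vehicle and 100% = reference activator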
Settings: NCI-H358 eGFP-delta133p53alpha fluorescence, 24 h; activation: stronger effect = higher value
Summary of the method: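 NCI-H358 cells pre-induced 24 h with 10 ng/ml doxycycline to express N-terminal eGFP-delta133p53alpha, then dosed 24 h at 37C without doxycycline; fixed, Hoechst-stained, GFP intensity by laser scanning cytometry, normalized to DMSO (0%) and 57.5 uM 5-azacytidine (100%).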
Potency means the concentration at half of the fitted maximal effect.

Chain of Cellular tumor antigen p53 (Homo sapiens) (P04637 whole entry, looked up): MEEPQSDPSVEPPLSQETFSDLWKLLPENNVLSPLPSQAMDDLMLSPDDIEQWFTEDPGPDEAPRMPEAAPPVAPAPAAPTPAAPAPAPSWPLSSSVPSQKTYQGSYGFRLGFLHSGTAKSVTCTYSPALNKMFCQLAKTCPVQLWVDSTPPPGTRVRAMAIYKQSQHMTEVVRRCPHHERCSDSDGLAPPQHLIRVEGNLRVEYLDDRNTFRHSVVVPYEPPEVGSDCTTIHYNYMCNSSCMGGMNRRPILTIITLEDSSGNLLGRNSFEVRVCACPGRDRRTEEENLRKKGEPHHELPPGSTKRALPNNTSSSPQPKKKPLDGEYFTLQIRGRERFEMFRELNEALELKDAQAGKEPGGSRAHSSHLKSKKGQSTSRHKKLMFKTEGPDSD

Row | SMILES | activation | Potency
1 | Nc1ccccc1NC(=O)CCCCCCC(=O)Nc1ccccc1 | -13.4% | 
2 | O=C1c2ccccc2C(=O)C1c1ccc(Br)cc1 | -22% | 
3 | C=CC1=C(C(=O)O)N2C(=O)[C@@H](NC(=O)C(=NO)c3csc(N)n3)[C@H]2SC1 | -4.61% | 
4 | CCN(CC)CCNC(=O)c1cc(Br)c(N)cc1OC | 13% | 
5 | Cc1c(Cn2ccnc2)c2ccccc2n1CCC(=O)O | -8.47% | 
6 | O=C1O[C@H]([C@@H](O)CO)C(O)=C1O | -9.6% | 
7 | CC(=CC(=O)Nc1ccccc1C(=O)O)c1ccc2ccccc2c1 | -15.6% | 
8 | Cc1c(C)n(CCN(C)C)c2ccc(C(=O)OCCN(C)C)cc12 | -11.9% | 
9 | CC(C)OP(=O)(CP(=O)(OC(C)C)OC(C)C)OC(C)C | -4.18% | 
10 | C[C@@]12CCC[C@H]1[C@@H]1CC[C@H]3C[C@@H](O)CC[C@]3(C)[C@H]1CC2 | -12.6% | 
11 | COCCc1ccc(OCC2CO2)cc1 (stereo not given) | 7.53% | 
12 | C[C@H](CCC(=O)O)[C@H]1CC[C@H]2[C@@H]3[C@H](O)C[C@@H]4C[C@H](O)CC[C@]4(C)[C@@H]3CC[C@]12C | -19.5% | 
13 | CC(=O)O[C@]1(C(C)=O)CC[C@H]2[C@@H]3C=C(C)C4=CC(=O)CC[C@]4(C)[C@@H]3CC[C@@]21C | -16.9% | 
14 | CC1CCc2c(N3CCC(O)CC3)c(F)cc3c(=O)c(C(=O)O)cn1c23 (stereo not given) | 5.02% | 
15 | CCCCC(CC)CN=C(N)NC(N)=NCCCCCCN=C(N)NC(N)=NCC(CC)CCCC (stereo not given) |  | 13.8 µM (active)
16 | CC(C)=CCC1C(=O)N(c2ccccc2)N(c2ccccc2)C1=O | -15.3% | 
17 | CC(O)CN(CCN(CC(C)O)CC(C)O)CC(C)O (stereo not given) | 22% | 
18 | NC(=O)c1cccc2[nH]c(-c3ccc([C@@H]4CCCN4)cc3F)nc12 | -16.8% | 
19 | CN(C)CCN(Cc1ccccc1)c1ccccn1 | 24.3% | 
20 | CC(C(=O)O)c1ccc2c(c1)Cc1cccnc1O2 (stereo not given) | -30.1% | 

Row | SMILES | activation | Potency
21 | Cc1ccnc(NS(=O)(=O)c2ccc(N)cc2)n1 | -10.9% | 
22 | CC(C)[N+](C)(C)CC(O)COc1cccc2ccccc12 (stereo not given) | -17.5% | 
23 | CCCCCCc1ccc(O)cc1O | 3.35% | 
24 | N#Cc1ccc(-c2csc(NN=C3CCCC3)n2)cc1 | -8.94% | 
25 | O=C1NC(=O)C(=Cc2ccc3c(c2)OC(F)(F)O3)S1 | 27.2% | 
26 | COc1cc2nc(N3CCCCC3)nc(NC3CCN(C)CC3)c2cc1OC |  | 38.5 µM (active)
27 | CN1CCC[C@@H]1CCO[C@](C)(c1ccccc1)c1ccc(Cl)cc1 | 26.6% | 
28 | CCCCCCCCCCCCCCCC(=O)OC[C@@H](NC(=O)C(Cl)Cl)[C@H](O)c1ccc([N+](=O)[O-])cc1 | 7.1% | 
29 | COC(=O)c1cc(Cl)ccc1NS(=O)(=O)C(F)(F)F | 8.47% | 
30 | O=C(O)[C@@H]1[C@H]2C[C@H]3c4[nH]c5ccccc5c4CCN3C[C@@H]2CC[C@@H]1O |  | 3.09 µM (active)
31 | Cc1c(Nc2ncccc2C(=O)O)cccc1C(F)(F)F | -5.08% | 
32 | CC(C)(C)NC[C@H](O)COc1cccc2c1CCCC2=O | 8.47% | 
33 | O=C1C(CCC(O)c2ccc(F)cc2)C(c2ccc(O)cc2)N1c1ccc(F)cc1 (stereo not given) | -15.6% | 
34 | N/C(=N\N=C\c1ccc(Cl)cc1)N/N=C/c1ccc(Cl)cc1 | 0% | 
35 | CC(C)CCCC(C)NCCC(C)C (stereo not given) | -13.4% | 
36 | CCCOC(=O)c1ccc(N)cc1 | 0% | 
37 | COc1cc(/C=C/C(N)=O)cc(OC)c1OC | -18.6% | 
38 | CCn1cc(-c2cccc(C(F)(F)F)c2)c2sc(C(N)=NC3CCS(=O)(=O)CC3)cc2c1=O | 12.3% | 
39 | CN1CCN(C2=Nc3cc(F)ccc3Cc3ccccc32)CC1 | -11.9% | 
40 | CCCCC(=O)O[C@]1(C(=O)CO)CC[C@H]2[C@@H]3CCC4=CC(=O)CC[C@]4(C)[C@H]3[C@@H](O)C[C@@]21C | 29.3% | 
